What all share (assay): DAPPL (digital affinity profiling via proximity ligation, sequencing); 10 mM Tris-HCl pH 7.5, 50 mM NaCl, 1 mM DTT, 4% glycerol, room temperature, 30 min; GST-TFs on glutathione beads, 16-mer random dsDNA library, 0.1% formaldehyde crosslink after washing; high values mean tight binding
The target in test [1] is T1, FEV (Homo sapiens, UniProt Q99581 1-238).
T1 sequence: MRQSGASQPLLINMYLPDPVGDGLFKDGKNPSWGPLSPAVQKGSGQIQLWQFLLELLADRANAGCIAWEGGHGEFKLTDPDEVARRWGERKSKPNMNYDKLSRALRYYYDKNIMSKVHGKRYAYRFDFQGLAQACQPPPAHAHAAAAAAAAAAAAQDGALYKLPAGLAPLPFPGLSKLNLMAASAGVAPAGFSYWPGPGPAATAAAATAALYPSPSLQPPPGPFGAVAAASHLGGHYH
Particulars: protein: recombinant; tags: N-terminal GST; dsDNA, one strand shown. The gist of the method: (§1)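 Yeast served to express human transcription factors as GST fusions, which were then captured on glutathione beads and labelled with DNA barcodes. Pooled with a tag-only sample, they were incubated with 200 nmole of a 16-mer random double-stranded DNA library for 30 min at room temperature in Tris/NaCl/DTT/glycerol buffer, washed, crosslinked with 0.1% formaldehyde, ligated by proximity, amplified by PCR and sequenced. Dividing each hexamer's read frequency for a factor by its frequency for the tag-only sample gives the binding signal.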

Test [2] has as its target ETV5 (Homo sapiens, UniProt P41161 1-510). Particulars: protein: recombinant; tags: N-terminal GST; dsDNA, one strand shown. A digest of the protocol:
as §1

Test [3] deals with HSF1 (Homo sapiens, UniProt Q00613 1-529). The conditions noted are these: protein: recombinant; tags: N-terminal GST; chain copies: 3; dsDNA, one strand shown. The gist of the method:
as §1

The target in test [4] is T2, SPIC (Homo sapiens, UniProt Q8N5J4 1-248).
T2 sequence: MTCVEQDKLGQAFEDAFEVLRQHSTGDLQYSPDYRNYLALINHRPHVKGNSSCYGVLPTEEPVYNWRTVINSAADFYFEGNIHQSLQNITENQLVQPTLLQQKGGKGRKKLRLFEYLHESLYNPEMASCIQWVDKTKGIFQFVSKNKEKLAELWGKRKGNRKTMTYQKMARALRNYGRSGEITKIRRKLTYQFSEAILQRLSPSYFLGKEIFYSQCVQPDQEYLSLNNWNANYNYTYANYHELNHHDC
The conditions noted are these: protein: recombinant; tags: N-terminal GST; dsDNA, one strand shown. A digest of the protocol: as §1

Test [5] concerns the target ELF4 (Homo sapiens, UniProt Q99607 1-663). The conditions noted are these: protein: recombinant; tags: N-terminal GST; dsDNA, one strand shown. The gist of the method:
as §1

Test [6] concerns the target T3, ELK4 (Homo sapiens, UniProt P28324-2 1-405).
T3 sequence: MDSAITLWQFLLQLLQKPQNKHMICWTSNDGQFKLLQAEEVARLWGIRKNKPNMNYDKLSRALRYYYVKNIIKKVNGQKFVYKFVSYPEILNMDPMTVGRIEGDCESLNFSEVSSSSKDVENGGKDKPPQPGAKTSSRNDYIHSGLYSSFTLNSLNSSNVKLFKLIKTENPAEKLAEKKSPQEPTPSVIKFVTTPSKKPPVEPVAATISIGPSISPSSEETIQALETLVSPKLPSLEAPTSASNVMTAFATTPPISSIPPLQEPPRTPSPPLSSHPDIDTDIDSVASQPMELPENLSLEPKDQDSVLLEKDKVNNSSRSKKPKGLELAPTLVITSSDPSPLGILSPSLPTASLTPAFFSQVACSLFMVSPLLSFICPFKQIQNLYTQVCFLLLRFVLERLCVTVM
Particulars: protein: recombinant; tags: N-terminal GST; dsDNA, one strand shown. The gist of the method: as §1

Test [7] addresses T4, ETV2 (Homo sapiens, UniProt O00321 1-342).
T4 sequence: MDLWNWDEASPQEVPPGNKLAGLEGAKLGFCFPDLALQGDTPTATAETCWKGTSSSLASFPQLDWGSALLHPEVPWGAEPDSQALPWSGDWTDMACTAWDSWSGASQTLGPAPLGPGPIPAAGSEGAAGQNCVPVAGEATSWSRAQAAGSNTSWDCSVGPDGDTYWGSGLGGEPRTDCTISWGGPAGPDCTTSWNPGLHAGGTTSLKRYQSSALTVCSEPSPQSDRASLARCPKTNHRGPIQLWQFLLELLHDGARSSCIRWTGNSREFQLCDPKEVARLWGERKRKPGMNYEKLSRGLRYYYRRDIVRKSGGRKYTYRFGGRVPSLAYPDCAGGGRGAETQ
Particulars: protein: recombinant; tags: N-terminal GST; dsDNA, one strand shown. The gist of the method: as §1

Test [8] has as its target T5, ELF3 (Homo sapiens, UniProt P78545 1-371).
T5 sequence: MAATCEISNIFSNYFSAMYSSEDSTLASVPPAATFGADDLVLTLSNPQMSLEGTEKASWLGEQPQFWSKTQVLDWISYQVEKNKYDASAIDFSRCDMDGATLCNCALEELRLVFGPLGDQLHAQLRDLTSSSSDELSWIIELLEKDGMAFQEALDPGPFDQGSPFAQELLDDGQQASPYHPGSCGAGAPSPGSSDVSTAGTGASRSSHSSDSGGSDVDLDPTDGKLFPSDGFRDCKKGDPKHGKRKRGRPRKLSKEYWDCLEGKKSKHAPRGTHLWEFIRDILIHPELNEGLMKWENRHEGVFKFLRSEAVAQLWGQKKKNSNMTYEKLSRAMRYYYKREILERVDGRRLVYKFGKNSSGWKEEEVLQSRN
The conditions noted are these: protein: recombinant; tags: N-terminal GST; dsDNA, one strand shown. A digest of the protocol: as §1

In test [9] the target is CRX (Homo sapiens, UniProt O43186 1-299). The conditions noted are these: protein: recombinant; tags: N-terminal GST; dsDNA, one strand shown. A digest of the protocol:
as §1

In test [10] the target is ETV1 (Homo sapiens, UniProt P50549 1-477). The conditions noted are these: protein: recombinant; tags: N-terminal GST; dsDNA, one strand shown. The gist of the method:
as §1

Chain of ETV5 (P41161 whole entry): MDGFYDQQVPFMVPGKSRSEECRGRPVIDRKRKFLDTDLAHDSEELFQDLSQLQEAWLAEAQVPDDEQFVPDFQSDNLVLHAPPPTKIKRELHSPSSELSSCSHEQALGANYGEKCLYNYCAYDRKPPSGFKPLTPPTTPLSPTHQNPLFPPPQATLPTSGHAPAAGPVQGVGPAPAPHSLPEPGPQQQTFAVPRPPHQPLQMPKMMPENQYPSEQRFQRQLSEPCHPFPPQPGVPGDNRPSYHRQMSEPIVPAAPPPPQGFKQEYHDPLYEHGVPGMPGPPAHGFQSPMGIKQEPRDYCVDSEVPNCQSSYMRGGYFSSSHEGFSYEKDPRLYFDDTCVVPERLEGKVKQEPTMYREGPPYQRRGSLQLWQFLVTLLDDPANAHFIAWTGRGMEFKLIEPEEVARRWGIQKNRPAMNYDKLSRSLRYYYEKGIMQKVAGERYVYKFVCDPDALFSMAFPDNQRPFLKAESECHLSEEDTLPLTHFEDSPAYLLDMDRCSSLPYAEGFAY
Chain of HSF1 (Q00613 whole entry): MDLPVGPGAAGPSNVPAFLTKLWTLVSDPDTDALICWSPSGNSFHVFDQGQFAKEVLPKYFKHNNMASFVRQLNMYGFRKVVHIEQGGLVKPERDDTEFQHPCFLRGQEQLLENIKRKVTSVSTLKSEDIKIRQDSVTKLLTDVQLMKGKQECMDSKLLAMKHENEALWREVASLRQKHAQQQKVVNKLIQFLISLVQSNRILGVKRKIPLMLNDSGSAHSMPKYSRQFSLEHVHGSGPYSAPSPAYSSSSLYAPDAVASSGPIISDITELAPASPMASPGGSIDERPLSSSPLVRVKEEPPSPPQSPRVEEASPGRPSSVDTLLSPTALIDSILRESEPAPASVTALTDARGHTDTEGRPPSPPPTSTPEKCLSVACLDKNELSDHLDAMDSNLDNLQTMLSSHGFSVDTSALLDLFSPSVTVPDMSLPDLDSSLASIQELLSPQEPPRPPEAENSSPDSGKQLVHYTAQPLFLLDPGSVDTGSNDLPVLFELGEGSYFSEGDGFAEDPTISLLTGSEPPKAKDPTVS
Chain of ETV1 (P50549 whole entry): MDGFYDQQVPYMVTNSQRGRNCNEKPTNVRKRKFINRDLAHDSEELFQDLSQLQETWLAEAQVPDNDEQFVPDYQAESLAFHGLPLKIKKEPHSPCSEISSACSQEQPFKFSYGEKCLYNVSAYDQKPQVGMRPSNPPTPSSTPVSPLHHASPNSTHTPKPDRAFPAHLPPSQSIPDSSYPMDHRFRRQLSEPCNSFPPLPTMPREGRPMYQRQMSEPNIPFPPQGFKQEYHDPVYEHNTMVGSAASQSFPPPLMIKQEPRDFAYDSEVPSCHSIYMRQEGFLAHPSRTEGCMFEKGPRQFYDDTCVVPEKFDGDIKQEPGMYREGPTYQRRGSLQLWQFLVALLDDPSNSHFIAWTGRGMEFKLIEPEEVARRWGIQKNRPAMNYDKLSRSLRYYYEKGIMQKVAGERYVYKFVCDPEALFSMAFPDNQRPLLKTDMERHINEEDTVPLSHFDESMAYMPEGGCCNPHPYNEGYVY
Chain of ELF4 (Q99607 whole entry): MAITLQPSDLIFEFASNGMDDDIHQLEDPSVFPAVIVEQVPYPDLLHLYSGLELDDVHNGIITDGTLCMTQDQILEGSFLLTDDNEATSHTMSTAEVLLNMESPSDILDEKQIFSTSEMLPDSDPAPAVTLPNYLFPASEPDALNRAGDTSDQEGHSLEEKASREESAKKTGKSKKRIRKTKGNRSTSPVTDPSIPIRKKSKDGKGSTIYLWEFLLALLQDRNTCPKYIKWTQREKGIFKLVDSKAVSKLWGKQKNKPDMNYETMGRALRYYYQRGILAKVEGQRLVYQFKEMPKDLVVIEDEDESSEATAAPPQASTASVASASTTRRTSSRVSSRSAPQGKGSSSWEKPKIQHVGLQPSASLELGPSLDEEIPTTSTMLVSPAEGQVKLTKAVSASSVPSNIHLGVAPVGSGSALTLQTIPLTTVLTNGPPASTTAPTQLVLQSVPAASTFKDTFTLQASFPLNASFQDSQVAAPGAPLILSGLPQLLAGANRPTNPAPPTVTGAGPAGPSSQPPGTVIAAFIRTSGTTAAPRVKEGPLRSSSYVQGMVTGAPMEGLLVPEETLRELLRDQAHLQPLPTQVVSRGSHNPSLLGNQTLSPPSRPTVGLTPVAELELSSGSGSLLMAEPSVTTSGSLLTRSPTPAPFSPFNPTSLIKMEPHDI
Chain of CRX (O43186 whole entry): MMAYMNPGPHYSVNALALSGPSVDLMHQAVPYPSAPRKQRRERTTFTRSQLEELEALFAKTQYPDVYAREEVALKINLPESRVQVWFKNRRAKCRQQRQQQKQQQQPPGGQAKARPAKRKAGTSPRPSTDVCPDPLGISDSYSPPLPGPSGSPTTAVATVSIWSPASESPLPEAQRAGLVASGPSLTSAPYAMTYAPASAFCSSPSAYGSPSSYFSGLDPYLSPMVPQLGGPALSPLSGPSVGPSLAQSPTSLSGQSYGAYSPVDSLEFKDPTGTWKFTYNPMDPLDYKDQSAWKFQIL

With ATTATC, the binding signal was 1.29 fold enrichment (6-mer frequency, TF over GST control) in test [1]; 1.26 fold enrichment (6-mer frequency, TF over GST control) in [2]; 2.51 fold enrichment (6-mer frequency, TF over GST control) in test [3]; 1.34 fold enrichment (6-mer frequency, TF over GST control) in [4]; 1.32 fold enrichment (6-mer frequency, TF over GST control) in test [5]; 1.39 fold enrichment (6-mer frequency, TF over GST control) in test [6]. Besides, the binding signal is 1.38 fold enrichment (6-mer frequency, TF over GST control) in test [7]; 1.39 fold enrichment (6-mer frequency, TF over GST control) in test [8]; 3.86 fold enrichment (6-mer frequency, TF over GST control) in test [9]; 1.31 fold enrichment (6-mer frequency, TF over GST control) in test [10].
On to AGTAAT, for which the binding signal in test [1] was 1.05 fold enrichment (6-mer frequency, TF over GST control); in test [2] it was 1.12 fold enrichment (6-mer frequency, TF over GST control); in test [3], 1.3 fold enrichment (6-mer frequency, TF over GST control); in [4], 1.12 fold enrichment (6-mer frequency, TF over GST control); in test [5], 1.1 fold enrichment (6-mer frequency, TF over GST control); in [6], 1.08 fold enrichment (6-mer frequency, TF over GST control). Further, the binding signal in test [7] is 1.24 fold enrichment (6-mer frequency, TF over GST control); in test [8] it was 1.08 fold enrichment (6-mer frequency, TF over GST control); in [9] it was 1.61 fold enrichment (6-mer frequency, TF over GST control); in [10], 1.06 fold enrichment (6-mer frequency, TF over GST control).
Turning to TACAAT, the binding signal was 1.29 fold enrichment (6-mer frequency, TF over GST control) in [1]; 1.3 fold enrichment (6-mer frequency, TF over GST control) in [2]; 1.32 fold enrichment (6-mer frequency, TF over GST control) in test [3]; 1.25 fold enrichment (6-mer frequency, TF over GST control) in [4]; 1.26 fold enrichment (6-mer frequency, TF over GST control) in test [5]; 1.47 fold enrichment (6-mer frequency, TF over GST control) in [6]. The binding signal in test [7] is 1.31 fold enrichment (6-mer frequency, TF over GST control); in test [8], 1.36 fold enrichment (6-mer frequency, TF over GST control); in test [9], 1.44 fold enrichment (6-mer frequency, TF over GST control); in [10], 1.33 fold enrichment (6-mer frequency, TF over GST control).
As to TTATAG, the binding signal in [1] was 1.17 fold enrichment (6-mer frequency, TF over GST control); in [2] it was 1.29 fold enrichment (6-mer frequency, TF over GST control); in test [3], 1.8 fold enrichment (6-mer frequency, TF over GST control); in [4], 1.38 fold enrichment (6-mer frequency, TF over GST control); in test [5], 1.13 fold enrichment (6-mer frequency, TF over GST control); in test [6], 1.24 fold enrichment (6-mer frequency, TF over GST control). Besides, the binding signal in test [7] is 1.07 fold enrichment (6-mer frequency, TF over GST control); in test [8] it was 1.27 fold enrichment (6-mer frequency, TF over GST control); in [9] it was 2.46 fold enrichment (6-mer frequency, TF over GST control); in test [10], 1.18 fold enrichment (6-mer frequency, TF over GST control).
In the case of TTTAAT, the binding signal in test [1] is 1.26 fold enrichment (6-mer frequency, TF over GST control); in [2], 1.32 fold enrichment (6-mer frequency, TF over GST control); in test [3], 2.06 fold enrichment (6-mer frequency, TF over GST control); in test [4], 1.25 fold enrichment (6-mer frequency, TF over GST control); in test [5] it was 1.32 fold enrichment (6-mer frequency, TF over GST control); in test [6], 1.35 fold enrichment (6-mer frequency, TF over GST control). The binding signal in test [7] is 1.06 fold enrichment (6-mer frequency, TF over GST control); in test [8], 1.3 fold enrichment (6-mer frequency, TF over GST control); in test [9], 3.28 fold enrichment (6-mer frequency, TF over GST control); in test [10] it was 1.34 fold enrichment (6-mer frequency, TF over GST control).
With TCTAAC, the binding signal in test [1] is 1.23 fold enrichment (6-mer frequency, TF over GST control); in [2], 1.21 fold enrichment (6-mer frequency, TF over GST control); in [3], 1.25 fold enrichment (6-mer frequency, TF over GST control); in test [4], 1.07 fold enrichment (6-mer frequency, TF over GST control); in test [5] it was 1.22 fold enrichment (6-mer frequency, TF over GST control); in [6], 1.2 fold enrichment (6-mer frequency, TF over GST control). Also, the binding signal in test [7] is 1.12 fold enrichment (6-mer frequency, TF over GST control); in test [8] it was 1.23 fold enrichment (6-mer frequency, TF over GST control); in test [9], 1.24 fold enrichment (6-mer frequency, TF over GST control); in test [10] it was 1.16 fold enrichment (6-mer frequency, TF over GST control).
For the sequence TAACGA, the binding signal in test [1] is 1.08 fold enrichment (6-mer frequency, TF over GST control); in test [2] it was 1.06 fold enrichment (6-mer frequency, TF over GST control); in test [3], 1.23 fold enrichment (6-mer frequency, TF over GST control); in test [4], 1.1 fold enrichment (6-mer frequency, TF over GST control); in [5] it was 1.12 fold enrichment (6-mer frequency, TF over GST control); in test [6] it was 1.09 fold enrichment (6-mer frequency, TF over GST control). Also, the binding signal is 1.04 fold enrichment (6-mer frequency, TF over GST control) in [7]; 1.02 fold enrichment (6-mer frequency, TF over GST control) in test [8]; 1.57 fold enrichment (6-mer frequency, TF over GST control) in test [9]; 1.08 fold enrichment (6-mer frequency, TF over GST control) in test [10].

These data come from PMC7862700, “An all-to-all approach to the identification of sequence-specific readers for epigenetic DNA modifications on cytosine”.
